From PubChem BioAssay AID1649 (The Scripps Research Institute Molecular Screening Center, 2009) come the findings set out here.

The list shows a part of the results. Calls of active or inactive are those of the source. Rule as the data show it: active = activation above about 33%; inactive = the rest.

The nature of the experiment: NPY-Y2 potentiators or agonists, counter-screen for NPY-Y1 potentiator project, cell-based, fluorescence (AID 1649). Particulars: HEK293-CNG cells, membrane-potential fluorescence (FLIPR), 1536-well; at 3.6 µM; active compounds read high. In general terms: Counterscreens check selectivity or assay interference.
As for `CC(=O)c1ccc(NC(=O)C2CC(=O)Nc3nc4ccccc4n32)cc1` (stereo unspecified), the activation was 22.9% (inactive).

For the compound `O=[N+]([O-])c1cc(Cl)cc(/C=N/NC(=S)Nc2cc(S(=O)(=O)N3CCOCC3)ccc2Cl)c1O`, the activation was 64.8% (active).

On to `COC(=O)c1sc(-c2ccc(C(C)(C)C)cc2)cc1NC(=O)/C=C/C(=O)O`, for which the activation is 26.2% (inactive).

Turning to `O=C(Nc1ccc2c(c1)CCC2)c1cccc(S(=O)(=O)Nc2ccccc2Cl)c1`, the activation is -2.29% (inactive).

Consider `CSc1nc(-c2ccco2)nn1C(=O)c1ccccc1Cl`, for which the activation was 18.9% (inactive).

Regarding `COC(=O)c1ccc(NC(=O)CN(c2ccc(C)cc2)S(=O)(=O)c2c(C)n[nH]c2C)cc1`, the activation was 27.7% (inactive).

For `N#Cc1ccc(C(=O)Nc2nc(-c3cccs3)c(C(=O)C(F)(F)F)s2)cc1`, the activation is -11.7% (inactive).

`CC1=C/C(=N\OS(=O)(=O)c2ccccc2)C=CC1=O`: the activation is 35.6% (active).

Consider `Cc1cccc(OCC(O)CN2CCN(CCN3C(=O)c4cccc5cccc(c45)C3=O)CC2)c1C` (stereo unspecified), for which the activation is 49.7% (active).

Turning to `Cc1ccccc1NCC(=O)N/N=C\c1ccc([N+](=O)[O-])s1`, the activation was 26.6% (inactive).

`CN1C(=O)c2ccccc2C(C(=O)NCCCN2CCCC2)C1c1c[nH]c2ccccc12` (stereo unspecified): the activation is -3.74% (inactive).

With `COCCn1nnnc1C(c1ccccc1Cl)N1CCN(c2ccccc2OC)CC1` (stereo unspecified), the activation was -5.69% (inactive).

In the case of `CCn1c2ccccc2c2cc(NC(=O)Nc3ccc([N+](=O)[O-])cc3C)ccc21`, the activation was 20.9% (inactive).

In the case of `O=C1/C(=C/c2coc3ccc(O)cc3c2=O)SC(=S)N1c1ccccc1`, the activation was 17.4% (inactive).

With `O=C(Nc1ccccc1C(F)(F)F)c1cc(-c2ccc(O)cc2)on1`, the activation is -13.4% (inactive).

As to `O=C(c1cccs1)N1CCN(C(=O)N2CCOCC2)CC1`, the activation is -5.13% (inactive).
